This is a sample that favours compounds with a hit; in the whole collection about 12% have one here.
HP1b binding inh: blocks HP1-beta chromodomain binding to methylated histone tails; Potency, µM (doses to about 114 µM), for inactives: at the top dose activity change, negative = inhibition, actives largely listed as inhibitors; 390,000 tested, 0.56% active; AlphaScreen HP1-beta / biotin-H3K9me3 peptide binding; P83916; also: nearly all actives have a fitted effect of over 70% in size
Target sequence (P83916 whole entry, looked up): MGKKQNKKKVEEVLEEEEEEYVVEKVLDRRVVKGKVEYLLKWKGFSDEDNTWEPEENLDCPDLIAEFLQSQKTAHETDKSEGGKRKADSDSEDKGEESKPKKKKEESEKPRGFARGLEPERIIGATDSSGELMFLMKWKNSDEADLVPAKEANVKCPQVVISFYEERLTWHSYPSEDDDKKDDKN
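Compound inhibition of the preformed complex between 50 nM HP1-beta and 50 nM biotinylated H3K9me3 peptide was read by AlphaScreen. Buffer was PBS pH 7.4 with 0.01% Tween-20. Incubations ran 30 min at room temperature, with 10 ug/mL donor/acceptor beads.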
Sfp inh: inhibitors of Bacillus subtilis Sfp phosphopantetheinyl transferase; AID 1490; Biochemical Sfp PPTase activity, qHTS; 310,000 tested, 3.5% active; Potency, µM, without a hit: largest response in the series, negative = inhibition, most hits filed as inhibitors; Q9F4F7;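 also: the enzyme is Sfp with the accession as filed and its product quenches rhodamine fluorescence; 0% = enzyme reaction without inhibitor and -100% = no enzyme wells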
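Buffer: 50 mM Hepes-Na pH 7.6, 10 mM MgCl2, 0.01% Nonidet P-40, 0.01% BSA. Enzyme 15 nM, pre-exposed to compound 15 min; substrates then added and fluorescence change tracked over 30 min.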
PLK1 PBD inh: inhibitors of human PLK1 polo-box domain binding | P53350 | Plk1 PBD binding of FITC phosphopeptide, fluorescence polarization | Potency, µM, without a hit: max response, negative = inhibition, hits mostly inhibitors | 360,000 tested, 2.8% active | AID 720504; also: series mostly up to about 57 µM; % is scaled to controls: 0 for no effect and ±100 for the full control effect; nearly all actives have a fitted effect of over 65% in size
G9a inh: inhibitors of human histone lysine methyltransferase G9a | G9a H3K9 monomethylation, AlphaScreen, 2 h | Potency, µM (highest dose often 102 µM), inactives show top-dose activity, negative = inhibition, most hits filed as inhibitors | 350,000 tested, 8.8% active; also: % is scaled to controls: 0 for no effect and ±100 for the full control effect; nearly all actives have a fitted effect of over 75% in size
Target sequence (Q96KQ7 913-1193 limits assumed): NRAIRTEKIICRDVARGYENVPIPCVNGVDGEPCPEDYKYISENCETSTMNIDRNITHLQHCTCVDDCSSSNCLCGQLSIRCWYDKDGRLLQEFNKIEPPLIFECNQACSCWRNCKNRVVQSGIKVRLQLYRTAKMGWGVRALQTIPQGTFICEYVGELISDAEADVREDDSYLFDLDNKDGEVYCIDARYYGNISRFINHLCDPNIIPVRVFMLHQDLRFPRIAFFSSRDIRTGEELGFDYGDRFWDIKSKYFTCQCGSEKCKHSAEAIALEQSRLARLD
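G9a (20 nM) preincubated 15 min RT with compounds, then 500 nM biotinylated H3K9 peptide and 20 uM SAM added; 2 h RT reaction. Monomethyl-H3K9 product detected by AlphaScreen with anti-H3K9me1 antibody, streptavidin donor and anti-rabbit IgG acceptor beads.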
JMJD2A Tudor: JMJD2A Tudor domain (human) inhibition; O75164; AlphaScreen JMJD2A-Tudor / H3K4me3 peptide binding; Potency, µM (doses to about 114 µM), inactives show top-dose activity change, negative = inhibition, hits mostly inhibitors; 390,000 tested, 4.4% active; AID 504339; also: % is scaled to controls: 0 for no effect and ±100 for the full control effect; nearly all actives have a fitted effect of over 50% in size
BAZ2B inh: BAZ2B (human) inhibition | 360,000 tested, 4.4% active | Potency, µM (highest dose often 114 µM), inactives show at the highest dose activity change, negative = inhibition, hits mostly inhibitors | AlphaScreen BAZ2B-H3K14Ac peptide displacement | Q9UIF8; also: % is scaled to controls: 0 for no effect and ±100 for the full control effect; nearly all actives have a fitted effect of over 60% in size
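BAZ2B (50 nM) with biotin-H3(5-23)K14Ac peptide (50 nM) in PBS pH 7.4, 0.01% Tween-20, preformed 30 min, then compound 30 min at room temperature; top concentration 110uM. AlphaScreen streptavidin donor/nickel chelate acceptor beads (10 ug/mL final), 20 min dark, signal read.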
* marks the source's active call; other numbers are inactive results; ? = inconclusive; / = not tested or not shown; ! = not confirmed by another sample; [ ] = another dose, or the depositor's remark. Calls follow the shape of the dose curve; as a rule, active = well fitted curve in the direction sought with a large enough effect; inconclusive = small, poorly fitted or top-dose-only effect, or another doubt; inactive = no such curve, though single readings can be large; an effect the other way counts as inactive or inconclusive. Potency is read from the fitted curve at half-maximal effect.

SMILES	HP1b binding inh	Sfp inh	PLK1 PBD inh	G9a inh	JMJD2A Tudor	BAZ2B inh
CCCS(=O)(=O)Nc1c(C(=O)OC)[nH]c2ccccc12	24%	-10%	-6%	50µM*	0%	1%
CCNC(=S)N(Cc1cccs1)Cc1cc2cc(OCC)ccc2[nH]c1=O	12%	-12%	-8%	22%[59 µM]	-20%	4%
Cc1ccc(C2c3c(oc4ccccc4c3=O)C(=O)N2c2nnc(C(C)C)s2)o1 (stereo not given)	45%	-6%	-3%	50µM*	-15%	2%
COc1cc(C(=O)OCCN2CCOCC2)ccc1O	-7%	10%	?	-5%[59 µM]	?	4%
CC(C)N1CCc2c(sc(N)c2C#N)C1	22%	-11%	-13%	?	-12%	-3%
Clc1ccc(C2=CC(c3ccco3)n3ncnc3N2)cc1 (stereo not given)	27%	?	?	8.9µM*	?	?
CCOc1ccc(-n2c(-c3ccc(Br)cc3)cc3c2CC(C)(C)CC3=O)cc1	?	/	/	?	13µM*	10µM*
COc1ccc(NC(=O)c2cc3ccccc3o2)cc1OC	-16%	9%	24µM*	?	?	-16%
Cc1ccc(/C=N/n2c(-c3ccccn3)n[nH]c2=S)o1	?	28µM*	-14%	3.2µM*	5.6µM*	5µM*
Cc1cccc(CNc2cc(-c3ccc(N(C)C)cc3)ncn2)c1	/	-28%	/	/	/	/
O=C(Nc1ccc(Oc2ccccc2)cc1)c1cnc2n(c1=O)CCS2	28%	-17%	-2%	56µM*	-12%	-16%
COc1ccc(CCNCc2c(C(=O)O)c(C)n(Cc3ccccc3C)c2C)c(OC)c1	20%	/	/	-3%[59 µM]	-12%	-10%
COC(=O)c1ccc(NC(=O)CC2C(=O)N(c3ccccc3)C(=O)N2C2CCCC2)cc1 (stereo not given)	10%	/	/	-40%[59 µM]	-10%	3%
CC1=C(CC(=O)O)c2cc(F)ccc2/C1=C/c1ccc(S(C)=O)cc1 (stereo not given)	12%	5%	-25%	50µM*	-17%	-16%
NC(=O)c1ccc(Nc2ccc([N+](=O)[O-])cc2[N+](=O)[O-])cc1	-7%	7%	-11%	?	-23%	-28%
NC(N)=N/N=C/c1cc([N+](=O)[O-])ccc1O	21%	6%	-6%	1%	-17%	-4%
CCOC(=O)C1Nc2ccc(C(=O)O)cc2C2C=CCC12 (stereo not given)	7.9µM*	22µM*	3µM*	24%[0.501 µM]	4µM*	40µM*
CC(=O)OCC1(C)CN(c2ccccc2)N(C(=O)c2ccc(C(C)(C)C)cc2)C1=O (stereo not given)	63%	-11%	-6%	40µM*	-18%	-24%
O=C(Nc1ccc(Cl)cc1)[C@@H]1[C@@H]2C(=O)N(c3ccc(Cl)cc3)C(=O)[C@@H]2[C@H]2C=CC=NN21	-26%	45µM*	24µM*	?	?	-39%
O=C(O)CC(C(=O)O)c1ccc(OCCCCOc2ccc(C(CC(=O)O)C(=O)O)cc2)cc1 (stereo not given)	12%	12%	-5%	79µM*	?	-30%
CC(C)[C@H](CO)Nc1nc(Nc2cccc(Cl)c2)c2ncn(C(C)C)c2n1	/	14%	/	/	/	/
CC(=O)Nc1cccc(NC(=S)Nc2ccc(F)c(Cl)c2)c1	12%	35µM*	30µM*	?	-34%	-20%
C=C(C)CSc1nnc([C@@H]2CCCN2C(=O)OC(C)(C)C)o1	23%	13%	-21%	-3%[59 µM]	-4%	-4%
Cc1cc(/C=N/NC(=O)c2ccc(O)cc2)c(C)n1C1CC1	-23%	12%	19µM*	-13%	-25%[11.4 µM]	?
CC(C)NC(=O)[C@H]1C[C@@H]1[C@H](NC(=O)OCc1ccccc1)c1ccccc1	/	0%	/	/	/	/
SMILES	HP1b binding inh	Sfp inh	PLK1 PBD inh	G9a inh	JMJD2A Tudor	BAZ2B inh
O=C(CC1C(=O)NCCN1Cc1cccc(Oc2ccccc2)c1)NCC1CCOCC1 (stereo not given)	47%	-8%	-16%	45µM*	-17%	-28%
CCOC(=O)Nc1ccc2c(c1)nc1n2CCN(CCOC)C1	43%	3%	-17%	-7%	-20%	9%
Cc1nc(CNC(=O)CC2C(=O)NCCN2Cc2ccc(F)cc2)cs1 (stereo not given)	53%	4%	-2%	50µM*	0%	-20%
O=C(Nc1cccnc1)c1cccc(S(=O)(=O)Nc2ccccc2F)c1	31%	/	?	?	-12%	-26%
COc1ccc(COc2cc(-c3cccc(OC)c3)nc3ccc(N)cc23)cc1	7%	-11%	1%	45µM*	?	?
CCOC(=O)c1c(-c2ccc(C)cc2)csc1NC(=S)NC(=O)c1ccccc1	3%	21%	-5%	-12%[59 µM]	?	-29%
Cc1cccc(C(=O)Nc2ccccc2C(=O)OCc2cc(=O)n3nc(C4CC4)sc3n2)c1	27%	/	/	23%[59 µM]	-3%	-5%
C=CCn1c(-c2cc3cccc(OC)c3o2)n[nH]c1=S	29%	-11%	-18%	6.3µM*	40µM*	?
CCOC(=O)Cn1c(=O)oc2ccc(C)cc21	59%	15%	-6%	14%	-2%	14%

Assay outcomes deposited in PubChem BioAssay by National Center for Advancing Translational Sciences (NCATS).
